# Assay results published in PubChem BioAssay AID2158 (National Center for Advancing Translational Sciences (NCATS), 2009).
# Where “and” joins values, the source holds several entries; their conditions need not be identical. Equal entries are not always repeated. Inconclusive results are not listed. Values without a mark were called inactive. Calls of active or inactive are those of the source. Calls come from the whole dose curve; as a rule, active = well fitted inhibition curve with a large enough effect; inconclusive = small, poorly fitted or top-dose-only effect; inactive = no such curve, though single readings can be large or run the other way.
# Target: Cruzipain (Trypanosoma cruzi) (UniProt P25779)
# Sequence (P25779 123-467 limits assumed): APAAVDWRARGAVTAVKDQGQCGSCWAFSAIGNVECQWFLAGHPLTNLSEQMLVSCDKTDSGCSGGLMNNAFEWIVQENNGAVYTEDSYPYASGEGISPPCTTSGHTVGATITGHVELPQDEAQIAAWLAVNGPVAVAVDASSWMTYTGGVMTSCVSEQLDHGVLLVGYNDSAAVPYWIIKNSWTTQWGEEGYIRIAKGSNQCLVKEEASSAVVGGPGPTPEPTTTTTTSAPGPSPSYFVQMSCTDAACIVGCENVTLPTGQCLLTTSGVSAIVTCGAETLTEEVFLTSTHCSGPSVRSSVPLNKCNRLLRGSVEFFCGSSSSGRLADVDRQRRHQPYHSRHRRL
# Assay: Confirmation qHTS Assay for Inhibitors of Cruzain; note: nearly all actives have a fitted effect of over 40% in size;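 for activity change, negative = inhibition: plate controls were uninhibited enzyme control for no effect and buffer wells lacking enzyme for full effect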
# Details: purified cruzain, Z-FR-AMC fluorescence, 0.01% Triton
# Experimental: Cruzain is a cysteine protease from the tropical parasite Trypanosoma cruzi. This assay protocol is a follow-up and confirmation of related AID 1478 (qHTS Assay for Promiscuous and Specific Inhibitors of Cruzain -- with detergent). Cruzain was assayed by the use of fluorogenic coumarin-based substrate Z-FR-AMC: proteolytic cleavage releases AMC, whose fluorescence is measured at 360 nm excitation and 450 nm emission. Purified cruzain was supplied by the labs of Prof. James McKerrow and Brian Shoichet, UC San Francisco. This assay had 0.01% Triton X-100 concentration. See following references for additional details: Jadhav A, et al. J Med Chem. 2010 Jan 14;53(1):37-51. Mott BT, et al. J Med Chem. 2010 Jan 14;53(1):52-60. Assay Provider: Shoichet, Brian; University of California, San Fancisco Screening Center PI: Austin, C.P. Screening Center: NIH Chemical Genomics Center [NCGC]
# Buffer: 100 mM Sodium Acetate, pH 5.5, 5 mM DTT, Triton X-100 concentration: 0.01%. Reagents/Controls: Buffer in columns 3 and 4 as negative control (no enzyme). Substrate solution: 2 uM final concentration of Z-FR-AMC (catalog number I-1160, Bachem) dispensed throughout the plate. Enzyme: 1.5 nM Cruzain final concentration in columns 1, 2, 5-48. Column 1 is neutral (100% activity). Column 2 contained titration of covalent inhibitor K11777, starting concentration 1 mM, then 1:2 dilution in duplicate). Assay Steps: Three uL of enzyme or buffer were dispensed to 1536-well Greiner black solid bottom plates. Compounds and controls (23 nL) were transferred via Kalypsys PinTool. The plates were incubated for 15 min at room temperature, and then 1 uL of substrate solution was added to start the reaction. The plates were immediately transferred to and read 4 times every 30 seconds for 2 min on ViewLux High-throughput CCD imager (Perkin-Elmer) using 360 nm excitation and 450 nm emission fluorescence protocol. The fluorescence intensity difference between the third and the first time points (time lapse of 60 seconds) was used to compute reaction progress.
# Potency is the fitted concentration of half-maximal effect.
Structure (SMILES),Potency,"activity change, negative = inhibition"
O=C(CNC(=O)C1CCCCC1)OCC(=O)c1ccc(-c2ccccc2)cc1,1.58 µM (active),
CCOc1ccc(-c2csc(NC(=O)c3ccc(S(=O)(=O)N4CCc5ccccc5C4)cc3)n2)cc1,,-11%
O=C(COC(=O)CNC(=O)C1CCCCC1)NC1CCCC1,12.6 µM (active),
O=C(Cn1c(=O)oc2cc(S(=O)(=O)N3CCCCCC3)ccc21)NC1CCCCCCC1,,-3.87%
CC(C)(C)OC(=O)CC(=O)NNC(=O)c1cc2ccccc2[nH]1,,-2.89%
O=C(N/N=C\c1ccccc1O)c1ccccc1O,,-9.61%
CCn1cnc2c(Nc3cc(F)cc(F)c3)nc(C(=O)COc3c(F)c(F)cc(F)c3F)nc21,,-8.99%
O=C(CNC(=O)c1ccccc1Cl)OC(C(=O)Nc1cc(C(F)(F)F)ccc1Cl)c1ccccc1 (stereo not given),8.91 µM (active),
O=C(NCCc1nc2ccccc2n1Cc1ccccc1F)c1ccc(F)cc1,1.58 µM (active),
O=C(NNC(=O)c1cc2ccccc2[nH]1)OCc1ccccc1,,2.31%
O=C(NCc1ccc2c(c1)OCO2)c1ccc2c(c1)N(Cc1cccc(Cl)c1)C(=O)c1ccccc1S2,,3.57%
CC(C)(C)OC(=O)NCC(=O)NNC(=O)c1nc2ccccc2[nH]1,,2.49%
Cc1ccccc1-c1nc2c(=O)n(C)c(=O)nc-2n(C)n1,0.891 µM (active),
CCOC(=O)[C@H](CCc1ccccc1)N[C@@H](C)C(=O)N1[C@H](C(=O)O)C[C@H]2CCCC[C@@H]21,,0.349%
COc1ccccc1CCNC(=O)CNC(=O)c1ccc2ccccc2c1,,-7.19%
CCNc1nc(C#N)nc2c1ncn2-c1cc(F)cc(F)c1,0.224 µM (active),
Cn1nc(-c2ccc(Cl)cc2)nc2c(=O)n(C)c(=O)nc1-2,0.891 µM (active),
CCc1ccc(C(=O)COC(=O)CNC(=O)COc2ccccc2)cc1,,35.9%
O=C(Cc1nnc(CNC(=O)c2ccccc2)o1)Nc1cc(C(F)(F)F)ccc1Cl,,-8.68%
Cc1ccc(C(=O)NCC(=O)OCC(=O)c2ccc3ccccc3c2)cc1,12.6 µM (active),

Structure (SMILES),Potency,"activity change, negative = inhibition"
CCn1nc(-c2ccc(C)cc2)nc2c(=O)n(C)c(=O)nc1-2,2.82 µM (active),
O=C(CNC(=O)C(c1ccccc1)c1ccccc1)OCC(=O)c1cccc2ccccc12,,17.8%
Cc1nc2cc(-c3ccccc3)nn2c(C)c1CCC(=O)N1CCN(c2ccccc2)CC1,,-13%
Cc1cc(C)cc(OCCn2c(CCNC(=O)C3CCCCC3)nc3ccccc32)c1,631 nM (active) and 2.24 µM (active),
CCNc1nc(C#N)nc(N2CCCCC2)n1,5.01 µM (active),
CC(C)(C)OC(=O)NCc1nnc(-c2cc3ccccc3[nH]2)s1,,-12.9%
O=C(CNC(=O)c1ccc2cc[nH]c2c1)OC(C(=O)Nc1cc(C(F)(F)F)ccc1Cl)c1ccccc1 (stereo not given),12.6 µM (active),
COc1ccc(N=Cc2nc(-c3ccccc3)oc2OC(=O)c2ccccc2)cc1,,-22%
Cn1nc(-c2ccc(F)cc2)nc2c(=O)n(C)c(=O)nc1-2,0.631 µM (active),
CN(c1ccccc1)c1nc(C#N)nc(N2CCOCC2)n1,1.26 µM (active),
O=C(OCN1C(=O)c2ccccc2C1=O)/C(=C\c1ccco1)NC(=O)c1ccccc1,1.12 µM (active),
CC(C)(C)OC(=O)NCc1nnc(-c2nc3ccccc3[nH]2)o1,,-4.26%
COc1ccccc1OCCn1c(CCNC(=O)C2CCCCC2)nc2ccccc21,1.41 µM (active),
Cc1ccc2[nH]c(=O)c(NC(N)=S)nc2c1,,-16.5%
N#Cc1nc(Nc2cc(F)cc(F)c2)nc(Nc2cc(F)cc(F)c2)n1,0.0794 µM (active),
CC(C)(C)c1ccccc1Nc1nc(C#N)nc(NC2CCCC2)n1,2 µM (active),
Cn1c(=O)c2c(-c3ccccc3)n(-n3cnnc3)cc2n(C)c1=O,22.4 µM (active),
O=C(NCCc1nc2ccccc2n1CCOc1ccc(Cl)cc1)C1CCCCC1,0.158 µM (active),
Cc1ccc2cc(CN(Cc3ccco3)Cc3nnnn3Cc3ccco3)c(=O)[nH]c2c1,,-10.1%
COc1ccc(-c2nn3c(-c4cc(-c5ccccc5)n[nH]4)nnc3s2)cc1OC,,-9.95%
